Test [1] in a line: small molecules captured by biotinylated probe aFSTL3 – biochemical, small-molecule microarray, fluorescence 635/667, stem cell growth factor project, primary screen (AID 1064).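 Further: measures binding of the biotinylated anti-FSTL3 antibody to printed compounds.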 The settings on record: higher = more signal.
The nature of test [2]: binders from COS7 lysate, DM2A8 probe, primary screen, torsin A project, cell lysate, small-molecule microarray, fluorescence 635/667 (AID 1065). The settings on record: higher = more signal, COS7 lysate expressing mutant human TOR1A.
Test [3] is described as follows: small molecules captured by biotinylated probe aFGF2 – biochemical, small-molecule microarray, fluorescence 635/667, stem cell growth factor project, primary screen (AID 1067).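 Further: measures binding of biotinylated aFGF2 protein to printed compounds on slides; z-score merges feature fluorescence and signal-to-noise across triplicate slides.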 The settings on record: higher = more signal.
Test [4] can be described thus: small molecules captured by biotinylated probe aFGF10 – biochemical, small-molecule microarray, fluorescence 635/667, stem cell growth factor project, primary screen (AID 1071).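 Further: score merges 667 nm spot intensity and signal to noise from triplicate slides.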 To be noted: higher = more signal.
For test [5], the target named is Neurogenic locus notch homolog protein 2 (Homo sapiens) (UniProt Q04721). The test can be described thus: small molecules binding Notch2 protein – biochemical, small-molecule microarray, 635 nm fluorescence, stem cell growth factors, primary screen (AID 1073). To be noted: higher = more signal.
The target in test [6] is Pro-neuregulin-1, membrane-bound isoform (Homo sapiens) (UniProt Q02297). Kind of test: small molecules binding neuregulin-1 protein – biochemical, small-molecule microarray, fluorescence 635/667, psychiatric disease protein project, primary screen (AID 1075).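 Further: score combines 667 nm spot fluorescence with signal to noise.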 The settings on record: NRG1 binding, 635 nm fluorescence, higher = more signal.
The subject of test [7] is Neuregulin-1 EGF-like domain. Kind of test: small molecules binding NRG1 EGF domain – biochemical, small-molecule microarray, 635 nm fluorescence, primary screen (AID 1081).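 Further: binding of the protein to compounds printed on small-molecule microarray slides.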 To be noted: higher = more signal.
Test [8] can be described thus: FRG1 expression reporter modulators in myotubes – cell-based, C2C12 myotubes, firefly/Renilla luciferase, luminescence, FRG1 inhibition for FSHD, primary screen (AID 1084). The settings on record: FRG1 promoter luciferase, higher = more signal, called active from +8 up or from −8 down.
Test [9] in a line: small molecules captured by biotinylated probe aFST – biochemical, small-molecule microarray, fluorescence 635/667, stem cell growth factor project, primary screen (AID 1086).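 Further: score merges 667 nm fluorescence with signal-to-noise of each printed compound spot.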 The settings on record: higher = more signal.
Test [10] can be described thus: binders of probe aHhip on microarray, primary screen, stem cell growth factor project, biochemical, small-molecule microarray, fluorescence 635/667 (AID 1087).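 Further: score merges spot fluorescence at 667nm with spot signal to noise ratio.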 The settings on record: higher = more signal.
Test [11] deals with PRMT1 (protein arginine N-methyltransferase 1). Kind of test: small molecules binding arginine methyltransferase PRMT1 – biochemical, small-molecule microarray, 635 nm fluorescence, primary screen (AID 1088).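 Further: binding of Prmt1 protein to compounds spotted on small-molecule microarray slides.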 The settings on record: higher = more signal.
Test [12] is described as follows: growth effects on S. cerevisiae YJM789 – YJM789 clinical isolate, OD600, 24 h, basal, primary screen (AID 1089).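 Further: growth of clinical yeast isolate S. cerevisiae YJM 789 seeded 1000 cells per well; test concentration not given here.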 To be noted: higher = more signal, called active from +8 up or from −8 down.
Test [13] is described as follows: S. pombe growth modifiers, basal conditions – strain 972, OD600, 24 h, no modulator, primary screen (AID 1090).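 Further: basal condition with compound alone and no growth modifier present; test concentration not given here.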 To be noted: S. pombe 972 growth, higher = more signal, called active from +8 up or from −8 down.
Test [14] in a line: budding yeast growth modifiers under rapamycin – strain BY4716, OD600, 96 h, primary screen (AID 1091). Further: test concentration not given here. To be noted: S. cerevisiae BY4716 + rapamycin, higher = more signal, called active from +8 up or from −8 down.
The target in test [15] is Torsin-1A-interacting protein 2 (Homo sapiens) (UniProt Q8NFQ8). Kind of test: small molecules binding lysate-expressed LULL1 – cell lysate, human LULL1 lysate, 635/667 nm fluorescence, primary screen (AID 1092).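 Further: probe is lysate of COS7 cells overexpressing human LULL1; score merges per-feature 667 nm fluorescence with signal-to-noise.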 To be noted: small-molecule microarray, hLULL1 lysate binding, 635 nm fluorescence; higher = more signal.
Test [16] is described as follows: optical density change of DRC41 E. coli – strain DRC41, OD650, 24 h, E. coli filamentation project, primary screen (AID 1093).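 Further: MC1000 strain lacking acrAB efflux and sulA so SOS filamentation is blocked; test concentration not given here.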 To be noted: E. coli DRC41 growth, higher = more signal, called active from +8 up or from −8 down.
Test [17] in a line: probe aLefty2 binding to arrayed compounds – biochemical, biotinylated probe, 635/667 nm fluorescence, primary screen (AID 1094).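 Further: score merges spot fluorescence near 667 nm with spot signal-to-noise ratio.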 The settings on record: small-molecule microarray, higher = more signal.
Test [18] concerns Noggin (protein binding on small-molecule microarray). The test can be described thus: small molecules binding Noggin protein – biochemical, 635/667 nm fluorescence, primary screen (AID 1095).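 Further: score merges 667 nm feature fluorescence with signal to noise over triplicate slides.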 The settings on record: 635 nm fluorescence, higher = more signal.
Test [19] addresses Neurogenic locus notch homolog protein 3 (Homo sapiens) (UniProt Q9UM47). Kind of test: small molecules binding NOTCH3 protein – biochemical, 635/667 nm fluorescence, primary screen (AID 1096). The settings on record: small-molecule microarray, 635 nm fluorescence, higher = more signal.
Test [20] is described as follows: probe aEGFR binding to arrayed compounds – biochemical, biotinylated probe, 635/667 nm fluorescence, primary screen (AID 1097).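 Further: probe is a biotinylated anti-EGFR antibody binding compounds printed on slides; score combines fluorescence near 667 nm and signal to noise of each spot.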 To be noted: small-molecule microarray, higher = more signal.

Active and inactive are the calls of the source.

Torsin-1A-interacting protein 2 (Homo sapiens), sequence (Q8NFQ8 whole entry, looked up): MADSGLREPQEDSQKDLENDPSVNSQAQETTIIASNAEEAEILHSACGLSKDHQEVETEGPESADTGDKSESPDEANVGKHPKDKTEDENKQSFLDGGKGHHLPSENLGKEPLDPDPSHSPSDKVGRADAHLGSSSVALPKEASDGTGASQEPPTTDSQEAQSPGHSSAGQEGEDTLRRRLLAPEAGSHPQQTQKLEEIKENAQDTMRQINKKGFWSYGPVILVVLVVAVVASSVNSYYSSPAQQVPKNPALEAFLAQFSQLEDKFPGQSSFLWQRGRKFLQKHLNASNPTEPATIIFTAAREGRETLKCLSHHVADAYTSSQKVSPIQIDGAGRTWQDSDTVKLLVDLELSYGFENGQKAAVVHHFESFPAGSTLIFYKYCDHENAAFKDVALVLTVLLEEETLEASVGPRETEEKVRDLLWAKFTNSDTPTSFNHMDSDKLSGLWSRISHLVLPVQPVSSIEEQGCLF
Neurogenic locus notch homolog protein 2 (Homo sapiens), sequence (Q04721 whole entry, looked up, canonical isoform): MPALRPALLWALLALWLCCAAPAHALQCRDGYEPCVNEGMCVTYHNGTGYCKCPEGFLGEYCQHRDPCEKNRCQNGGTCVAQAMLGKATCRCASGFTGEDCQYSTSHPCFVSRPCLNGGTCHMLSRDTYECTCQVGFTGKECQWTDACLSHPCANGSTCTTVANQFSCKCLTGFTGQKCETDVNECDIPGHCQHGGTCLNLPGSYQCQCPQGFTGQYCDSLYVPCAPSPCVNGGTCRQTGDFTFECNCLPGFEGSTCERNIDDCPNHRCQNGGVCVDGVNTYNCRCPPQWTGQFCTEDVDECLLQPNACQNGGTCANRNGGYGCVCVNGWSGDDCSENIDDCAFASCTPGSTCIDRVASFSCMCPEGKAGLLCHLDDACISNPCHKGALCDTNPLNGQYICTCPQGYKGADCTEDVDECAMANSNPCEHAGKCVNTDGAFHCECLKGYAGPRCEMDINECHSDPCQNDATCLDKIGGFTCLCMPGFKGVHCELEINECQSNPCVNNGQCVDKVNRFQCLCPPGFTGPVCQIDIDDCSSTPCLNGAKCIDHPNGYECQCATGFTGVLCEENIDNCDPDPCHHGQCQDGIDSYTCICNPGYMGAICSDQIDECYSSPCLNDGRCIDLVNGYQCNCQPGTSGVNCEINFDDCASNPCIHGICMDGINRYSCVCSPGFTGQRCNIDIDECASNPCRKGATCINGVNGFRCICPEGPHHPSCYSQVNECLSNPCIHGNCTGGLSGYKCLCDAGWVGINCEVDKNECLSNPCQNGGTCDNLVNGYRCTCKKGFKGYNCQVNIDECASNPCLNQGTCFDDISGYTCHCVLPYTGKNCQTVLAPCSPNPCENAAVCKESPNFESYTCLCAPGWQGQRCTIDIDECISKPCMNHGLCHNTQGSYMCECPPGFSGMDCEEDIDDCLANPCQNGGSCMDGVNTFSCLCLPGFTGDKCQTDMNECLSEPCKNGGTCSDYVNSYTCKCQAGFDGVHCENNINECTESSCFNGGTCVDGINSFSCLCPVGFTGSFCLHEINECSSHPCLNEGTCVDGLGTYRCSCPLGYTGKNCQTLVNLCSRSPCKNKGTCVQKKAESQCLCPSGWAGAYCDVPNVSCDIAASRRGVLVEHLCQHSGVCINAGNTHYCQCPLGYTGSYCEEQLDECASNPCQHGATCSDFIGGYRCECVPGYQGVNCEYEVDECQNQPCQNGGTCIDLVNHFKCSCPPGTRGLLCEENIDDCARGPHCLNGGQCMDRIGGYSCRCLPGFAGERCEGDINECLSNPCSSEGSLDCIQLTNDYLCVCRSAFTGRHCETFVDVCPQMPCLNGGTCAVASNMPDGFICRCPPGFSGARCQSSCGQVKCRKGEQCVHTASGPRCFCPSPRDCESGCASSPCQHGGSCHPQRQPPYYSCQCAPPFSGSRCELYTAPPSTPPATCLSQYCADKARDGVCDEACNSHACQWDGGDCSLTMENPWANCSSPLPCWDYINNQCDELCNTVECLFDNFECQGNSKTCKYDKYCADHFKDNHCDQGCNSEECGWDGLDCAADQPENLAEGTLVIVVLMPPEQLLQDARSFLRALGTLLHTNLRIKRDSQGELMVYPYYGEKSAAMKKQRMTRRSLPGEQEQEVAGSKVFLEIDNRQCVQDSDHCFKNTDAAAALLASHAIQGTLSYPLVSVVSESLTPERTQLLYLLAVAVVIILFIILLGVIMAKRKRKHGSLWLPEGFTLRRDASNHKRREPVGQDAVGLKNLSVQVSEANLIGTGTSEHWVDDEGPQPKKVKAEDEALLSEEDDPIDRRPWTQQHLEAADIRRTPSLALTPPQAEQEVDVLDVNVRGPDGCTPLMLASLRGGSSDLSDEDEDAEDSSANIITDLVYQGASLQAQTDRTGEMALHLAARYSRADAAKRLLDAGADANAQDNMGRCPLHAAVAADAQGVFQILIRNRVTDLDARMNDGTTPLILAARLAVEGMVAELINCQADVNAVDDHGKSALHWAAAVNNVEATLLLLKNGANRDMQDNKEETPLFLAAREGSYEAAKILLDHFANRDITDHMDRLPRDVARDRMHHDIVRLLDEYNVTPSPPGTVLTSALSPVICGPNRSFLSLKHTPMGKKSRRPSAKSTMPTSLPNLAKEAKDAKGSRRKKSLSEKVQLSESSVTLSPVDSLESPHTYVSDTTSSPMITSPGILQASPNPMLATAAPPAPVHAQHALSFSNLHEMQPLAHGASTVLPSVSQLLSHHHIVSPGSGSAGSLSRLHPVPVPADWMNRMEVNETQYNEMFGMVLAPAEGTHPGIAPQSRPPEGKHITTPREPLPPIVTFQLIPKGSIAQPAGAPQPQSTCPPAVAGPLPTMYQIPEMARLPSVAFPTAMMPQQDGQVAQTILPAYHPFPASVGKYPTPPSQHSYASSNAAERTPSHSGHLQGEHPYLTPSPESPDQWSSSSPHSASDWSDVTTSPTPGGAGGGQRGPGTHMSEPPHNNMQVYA
Pro-neuregulin-1, membrane-bound isoform (Homo sapiens), sequence (Q02297 whole entry, looked up, the tested form may be a part, canonical isoform): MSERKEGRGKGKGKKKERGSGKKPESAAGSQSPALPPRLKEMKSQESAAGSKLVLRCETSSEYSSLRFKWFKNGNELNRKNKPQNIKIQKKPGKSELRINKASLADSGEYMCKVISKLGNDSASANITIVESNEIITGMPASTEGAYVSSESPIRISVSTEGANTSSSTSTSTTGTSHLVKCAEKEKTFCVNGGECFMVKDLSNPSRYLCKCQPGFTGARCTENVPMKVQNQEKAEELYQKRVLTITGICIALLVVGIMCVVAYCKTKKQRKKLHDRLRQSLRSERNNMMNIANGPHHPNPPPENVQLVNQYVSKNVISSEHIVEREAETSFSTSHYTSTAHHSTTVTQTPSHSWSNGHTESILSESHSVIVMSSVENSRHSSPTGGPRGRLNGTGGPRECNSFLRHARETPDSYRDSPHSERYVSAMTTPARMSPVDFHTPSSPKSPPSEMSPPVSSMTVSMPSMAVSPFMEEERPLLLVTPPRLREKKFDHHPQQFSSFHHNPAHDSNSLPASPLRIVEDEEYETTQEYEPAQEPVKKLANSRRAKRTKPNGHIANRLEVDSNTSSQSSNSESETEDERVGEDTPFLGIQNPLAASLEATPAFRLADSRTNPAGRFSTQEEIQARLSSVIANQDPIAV

As for `COC(=O)[C@@]1(Cc2ccccc2)[C@H]2c3cc(C(=O)N4CCCC4)n(C)c3C[C@H]2CN1C(=O)c1ccccc1`, the composite z-score was 0.483 in [1]; -0.207 in test [2]; 0.107 in test [3]; -0.0646 in [4]; 1.67 in test [5]; 1.51 in test [6]. Further, the composite z-score worked out at 1.25 in test [7]; 0.882 in [9]; 1.72 in [10]; 0.0683 in test [11]; 3.35 in [15]; 0.0165 in [17]. Also, the figures for the composite z-score in [18], in [19] and in [20] were 0.0182, 0.732 and 0.287, respectively. Besides, the z-score in test [8] was 0.121 (inactive); in test [12] it was 0.29 (inactive); in [13], 0.68 (inactive); in test [14], 0.0928 (inactive); in [16] it was 0.391 (inactive).
For the compound `CC(=O)NCCCC[C@@H]1NC(=O)[C@@H]2C[C@H](C(=O)NCCCCCCNC(=O)CS)[C@H](c3ccc(O)cc3)N2C1=O`, the composite z-score in test [1] is 0.219; in test [2], 0.463; in test [3], -0.0985; in test [4], -0.1; in test [5], -0.498; in test [6], 1.49. For the same compound, the composite z-score in [7] is 1.27; in [9] it was -0.715; in test [10], -0.0645; in [11], 1.5; in test [15], 1.46; in test [17], -0.103. Besides, the composite z-score in test [18] is 0.171; in [19], 0.0726; in test [20], -0.142. The z-score in test [8] is 1.5 (inactive); in test [12], 0.372 (inactive); in test [13], -0.804 (inactive); in [14], 0.778 (inactive); in test [16] it was -0.581 (inactive).
For `[N-]=[N+]=Nc1ccccc1C[C@]1(C(=O)NCCN2CCOCC2)N=C(c2ccc(OCCCO)cc2)O[C@H]1c1ccccc1`, the composite z-score is -0.283 in [1]; 0.309 in [2]; -0.085 in [3]; 0.271 in [4]; 1.05 in [5]; 1.07 in test [6]. Moreover, the composite z-score in [7] turned out to be 1.25; in test [9] it was 0.892; in test [10], 0.0373; in [11], 1.31; in test [15], 3.24; in test [17] it was 0.0029. In addition, the results for the composite z-score in [18], in test [19] and in test [20] were 0.599, 0.482 and 0.0756, respectively. Besides, the z-score is -0.897 (inactive) in test [8]; 3.66 (inactive) in test [12]; -1.17 (inactive) in [13]; -1.78 (inactive) in [14]; 0.681 (inactive) in test [16].
Turning to `CCOC(=O)C[C@H]1[C@H](OC(=O)c2ccccc2-c2ccccc2)[C@@H](NC(=O)Cc2ccc(OC)cc2)c2cc(OCCCO)ccc2N1C(=O)c1ccccc1`, the composite z-score is -0.0656 in [1]; 0.629 in test [2]; -0.0942 in [3]; 0.321 in test [4]; 0.125 in test [5]; -0.299 in [6]. Also, the composite z-score in test [7] was -0.537; in test [9], 0.369; in test [10], -0.0645; in test [11] it was -0.617; in [15] it was 1.33; in [17] it was -0.218. In addition, the results for the composite z-score in [18], in test [19] and in test [20] were -0.337, -0.231 and -0.115, respectively. For the same compound, the z-score was -0.735 (inactive) in [8]; 0.82 (inactive) in test [12]; 0.266 (inactive) in test [13]; 1.36 (inactive) in [14]; -1.08 (inactive) in test [16].
As to `O=C1OCCC=C[C@H]2OC34C=CCN(Cc5ccccc5)C(=O)[C@H]3N(CCCCCO)C(=O)[C@@H]4C12` (stereo not given in full), the composite z-score was -0.557 in [1]; 1.4 in test [2]; -0.175 in test [3]; -0.436 in test [4]; -0.765 in test [5]; 1.92 in [6]. The composite z-score was 1.63 in test [7]; 0.0164 in [9]; -0.35 in test [10]; 0.878 in test [11]; 3.74 in [15]; -0.171 in test [17]. The composite z-score in [18] was -0.748; in test [19] it was -0.483; in [20], -0.252. The z-score in [8] was -0.781 (inactive); in test [12] it was 1.5 (inactive); in test [13], -0.0407 (inactive); in test [14], -0.188 (inactive); in [16], 1.42 (inactive).

For the origin of these results see PubChem BioAssay.
